# Most compounds without a hit are left out; they make up all but 5.5% or so of the library.
# CBFb RUNX1 block – qHTS Assay for Compounds Blocking the Interaction Between CBF-beta and RUNX1 for the Treatment of Acute Myeloid Leukemia | 230,000 tested, under 10 active | AlphaScreen CBFb-His/RUNX1-biotin binding, biochemical | Runt-related transcription factor 1 (Homo sapiens) + Core-binding factor subunit beta … | Potency, µM (doses to about 59.8 µM), actives largely listed as inhibitors | AID 1477, 2009
#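 Interaction loss through any mechanism counts as activity. Pre-formed complex of His-CBF-beta and biotin-RUNX1 (30 nM apiece) is incubated with compound 15 min, then with 50 ng nickel and 50 ng streptavidin beads for 90 min before AlphaScreen detection.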
# MBNL1-CUG inh – qHTS Assay for Inhibitors of MBNL1-poly(CUG) RNA binding. Muscleblind-like protein 1 (Homo sapiens), Q9NR56. TR-FRET MBNL1-His/biotin-(CUG)12 binding, 665/545 ratio. Potency, µM (series often up to 57.5 µM), most hits filed as inhibitors. hit rate 0.036% among 280,000. AID 2675, 2010; active = well fitted inhibition curve with a large enough effect in the signal ratio, with a control signal flat, not every such curve was filed as active; inconclusive = small, poorly fitted or top-dose-only effect, or effect the other way, or a change in a side signal; inactive = no such curve, though single readings can be large or run the other way; the % refers to the signal ratio
#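 TR-FRET readout: Ex 340 nm, 665/545 nm emission ratio, normalized to buffer-only (basal) and MBNL1-(CUG)12 controls. Complex of MBNL1-His with Biotin-(CUG)12, compounds 92 nM–58 uM, incubated 60 min at room temperature.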
# Gal4-VP16 FLuc – VP16 counterscreen qHTS for inhibitors of ROR gamma transcriptional activity. Drosophila S2 Gal4-VP16 UAS-luciferase, luminescence, 20 h. Potency, µM (titrated, usually from 53.6 µM), usual class: inhibitors. hit rate 3.5% among 310,000. AID 2546, 2010;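 also: Gal4-VP16 expression switched on by copper sulfate through the metallothionein promoter; nearly all actives have a fitted effect of over 50% in size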
# RORg inh – qHTS for inhibitors of ROR gamma transcriptional activity. Potency, µM (titrated, usually from 53.6 µM), actives largely listed as inhibitors. hit rate 5.4% among 310,000. Drosophila S2 Gal4-RORgamma UAS-luciferase reporter, 20 h; also: nearly all actives have a fitted effect of over 60% in size
# Target sequence (P51450 whole entry, looked up, the tested form may be a part): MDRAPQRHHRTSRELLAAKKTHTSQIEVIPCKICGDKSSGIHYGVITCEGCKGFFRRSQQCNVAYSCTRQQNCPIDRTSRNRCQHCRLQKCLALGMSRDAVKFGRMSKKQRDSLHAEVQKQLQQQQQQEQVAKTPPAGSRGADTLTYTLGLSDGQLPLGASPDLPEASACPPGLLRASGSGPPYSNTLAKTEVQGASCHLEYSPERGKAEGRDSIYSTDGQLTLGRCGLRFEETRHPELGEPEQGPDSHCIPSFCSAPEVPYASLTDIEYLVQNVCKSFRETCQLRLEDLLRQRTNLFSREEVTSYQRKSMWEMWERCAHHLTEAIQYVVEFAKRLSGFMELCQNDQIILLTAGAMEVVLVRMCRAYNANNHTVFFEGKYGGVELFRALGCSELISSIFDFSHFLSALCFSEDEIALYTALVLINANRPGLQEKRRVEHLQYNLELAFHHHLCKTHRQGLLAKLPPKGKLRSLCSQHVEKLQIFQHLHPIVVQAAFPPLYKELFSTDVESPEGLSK
#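 Stable Schneider cell line, Gal4 DNA-binding domain fused to ROR gamma, UAS-luciferase. Cmpd 1 hr RT → CuSO4 700 uM final → 20 hr RT → luciferase reagent 10 min → luminescence.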
# CtBP-E1A blk – qHTS Assay for Inhibitors of the CtBP/E1A Interaction; activity change, % (test concentration not listed); hit rate 0.49% among 340,000; AlphaScreen GST-E1A/His-CtBP binding, 1536-well; hits give low values; in the data active = activity change below about -65%; inconclusive = mostly about -30% to -63%
#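 Steps: dispense buffer (Tris pH 8.0, NaCl 300 mM, TCEP 1 mM, BSA, Tween 20); add 5X protein mix (GST-E1A, His-CtBP, 125 nM each); pin 23 nL compound; 2 h at 37 °C, dark; add 5X beads (50 ug/mL); 1 h; read.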
# Six1-Eya2 inh – qHTS Assay for Inhibitors of the Six1/Eya2 Interaction. Homeobox protein SIX1 (Homo sapiens) + Protein phosphatase EYA2 (Homo sapiens), …. activity change, % (no concentration beside the values). AlphaScreen GST-Six1/His-Eya2 binding, biochemical; hits give low values. hit rate 0.56% among 360,000; in the data active = activity change below about -65%; inconclusive = mostly about -30% to -63%
#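 Compounds are tested against tagged Six1 and Eya2 proteins bridged by glutathione donor and nickel acceptor beads; after a one-hour incubation at 37 °C without light, AlphaScreen emission is recorded.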
# Hits are given with their value; n = inactive; u = inconclusive; x = no result given; [ ] = dose if it differs, or a comment. Unless noted, calls follow the shape of the dose curve; as a rule, active = well fitted curve in the direction sought with a large enough effect; inconclusive = small, poorly fitted or top-dose-only effect, or another doubt; inactive = no such curve, though single readings can be large; an effect the other way counts as inactive or inconclusive.
SMILES,CBFb RUNX1 block,MBNL1-CUG inh,Gal4-VP16 FLuc,RORg inh,CtBP-E1A blk,Six1-Eya2 inh
CN1CCCC(C)(C(=O)Nc2ccc3scnc3c2)C1 (stereo unspecified),x,x,x,x,n,n
CCc1nc(C(N)=O)c2[nH]c(=O)n(-c3ccccc3F)c2n1,x,n,n,n,n,n
Cc1cc(N/N=C(/CCC(=O)O)C(=O)O)nc2ccccc12,u,x,n,n,u,u
CN(C)S(=O)(=O)n1cc(/C=C(\NC(=O)c2ccccc2F)C(=O)NCCCN2CCOCC2)c2ccccc21,x,n,n,n,n,n
O=C(NCc1nnc(SCC(=O)N2CCCC2)o1)c1ccccc1,x,n,n,n,n,n
COc1cc2c(cc1NC(=O)COC(=O)C(CCSC)NC(=O)c1ccccc1Cl)oc1ccccc12 (stereo unspecified),n,x,u,10µM,n,n
CSc1ccccc1C(=O)N1CCC(n2nccc2NC(=O)C(C)(C)C)CC1,x,n,n,n,n,n
CC(=O)Nc1ccc(-c2ccnc3c2CC(C)(C(=O)Nc2cccc(OC(F)(F)F)c2)O3)cc1 (stereo unspecified),x,x,x,x,n,n
Cc1cccc(C2=NN(c3ccccc3)[C@H](CO)[C@H]2c2ccc(Cl)cc2)c1,u,x,40µM,n,n,n
CN1CCCC1CCNc1ccc2oc3ccccc3c(=O)c2c1 (stereo unspecified),x,u,u,8.9µM,n,n
CCCCCCn1cc(CN2CC(N3CCN(CCN(C)C)CC3)CS2(=O)=O)nn1 (stereo unspecified),x,x,x,x,n,n
CC1=NN(C(N)=S)C(=O)C1N=Nc1cccc(C(=O)O)c1 (stereo unspecified),x,u,u,11.2µM,n,n
CC(C)(C)c1ccc(C(=O)c2c[nH]c(C(=O)NCc3ccco3)c2)cc1,n,n,12.6µM,u,n,n
Cc1[nH]n2c(=O)c3c(nc2c1-c1ccc(Cl)cc1)CCC3,n,n,u,2.2µM,n,n
COc1ccc(CCn2c(-c3ccncc3)n[nH]c2=S)cc1OC,n,n,n,n,n,n
COc1ccccc1NC(=S)NC(=O)c1c(-c2ccccc2Cl)noc1C,n,n,16µM,2.5µM,x,n
CCOc1ccc(OCC(=O)Nc2nccs2)cc1,n,n,n[10 µM],13µM,n,n
Cc1cccc(-n2ncc3c2CCCC3NC(=O)Cc2c(C)noc2C)c1C (stereo unspecified),x,n,10µM,n,n,n
C[C@@H]1C[C@@H]([C@@H](C)CC2CC(=O)NC(=O)C2)C(=O)[C@@H](C)C1,n,x,n,0.224µM,x,x
Cc1cc(Nc2ccc(Br)cc2F)n2nc(C)nc2n1,n,n,7.9µM,3.2µM,n,n
CN(C(=O)c1ccc(Cl)cc1)C1CCS(=O)(=O)C1 (stereo unspecified),x,x,x,x,x,n
O=[N+]([O-])c1ccc(NN=Cc2cccc3ccccc23)nc1,x,x,x,x,n,n
CCN(CC)c1ccc(/C=N/NC(=O)c2cccc(S(=O)(=O)Nc3ccccc3OC)c2)cc1,n,n,8.91µM,6.31µM,n,n
Cc1cccc(C)c1-n1nnnc1C(c1ccccc1)N1CCN(C/C=C/c2ccccc2)CC1 (stereo unspecified),x,x,x,x,n,u
O=C(/C=C/c1ccc(Cl)cc1)c1cccnc1,n,n,20µM,u,n,n
SMILES,CBFb RUNX1 block,MBNL1-CUG inh,Gal4-VP16 FLuc,RORg inh,CtBP-E1A blk,Six1-Eya2 inh
Cc1cc(C)c(C)c(Cn2c(CO)nc3ccccc32)c1C,n,n,u,2µM,n,n
C/C(=N/Oc1nc(C)cc(C)n1)c1ccc(Cl)cc1Cl,n,n,u,10µM,n,n
CCOc1ncccc1C(=O)OCC(=O)Nc1ccc2c(c1)OCCO2,x,x,x,x,n,n
C=CCn1c(C)cc(C(=O)CSc2nc3ccccc3[nH]2)c1C,n,n,13µM,10µM,n,n
N#Cc1cccc(NC(=O)COC(=O)c2ccc[n+]([O-])c2)c1,x,x,x,x,n,n
COc1cccc(NC(=S)N(Cc2ccco2)C(C)c2ccco2)c1 (stereo unspecified),n,n,18µM,u,n,n
O=C(CCC1CCCCC1)NCCN1C2=NC[C@H](Cc3ccccc3)N2C[C@H]1Cc1ccc(O)cc1,n,n,u,n,n,n
NCCCCCc1nnc(SCc2ccc(Cl)c(Cl)c2)o1,n,n,10µM,u,n,n
COc1ccc(NC(=O)C2Cc3c(-c4ccc(NC(C)=O)cc4)ccnc3O2)cn1 (stereo unspecified),x,x,x,x,n,n
O=C(/C=C(\O)c1ccccc1)C(=O)NNC(=O)c1ccccc1[N+](=O)[O-],x,n,u,n,n,n
CC(C)C[C@H](NC(=O)c1nc[nH]c1C(=O)N[C@@H](CC(C)C)C(=O)OC(C)(C)C)C(=O)OCc1ccccc1,x,n,7.08µM,5.01µM,n,n
CNc1nc(-c2ccccc2)[n+](-c2ccc(C)cc2)s1,n,n,7.1µM,7.9µM,n,n
COc1ccc(-c2nc(NC3=NCCCCC3)sc2C)cc1,n,n,n,10µM,n,n
O=c1c(-c2ccc(F)cc2)nc2cncnc2n1Cc1ccccc1,x,x,n,n,x,x
CCOC(=O)N1CCC(NC(=O)CC2C(=O)NCCN2Cc2cccc(F)c2F)CC1 (stereo unspecified),x,n,n,n,n,n
S=c1[nH]nc(-c2ccco2)n1/N=C/c1ccccc1Cl,n,n,22.4µM,3.16µM,n,n
O=[N+]([O-])c1c(C(Cl)Cl)nn(-c2ccccc2)c1N1CCCC1,u,n,u,7.1µM,n,u
COc1cc(C2C(C#N)=C(N)OC3=C2C(=O)CC(C)(C)C3)cc2c1OCO2 (stereo unspecified),x,x,x,x,n,n
O=C(NCCO)c1nc(NCCO)c2ccccc2n1,n,n,n,n,n,n
O=C(NN=Cc1ccccc1O)C(O)c1ccccc1 (stereo unspecified),x,x,x,x,-68,u
Nc1c(O)ccc2c1C(=O)c1ccccc1C2=O,u,u,n,n,u,-74
Cc1ccc(C)c(NC(=S)N(CCN(C)C)C(C)c2ccccn2)c1 (stereo unspecified),u,n,n,u,-65,-70
CC(=O)Nc1ccc(CN2C(=O)C(C)(C)ON=C2c2ccc(NC(C)=O)cc2)cc1,x,x,x,x,n,n
N=c1oc2cc(O)ccc2cc1C(=O)Nc1ccc(Cl)cc1,x,n,2µM,2.2µM,n,n
Cc1cccc(C)c1NC(=S)N(CCN(C)C)C(C)c1ccccn1 (stereo unspecified),x,n,n,n,-72,-83
NC(=O)c1ccc([N+](=O)[O-])cc1,n,x,n,n,x,x
CS(=O)(=O)c1ccc(-c2nnc(NC(=O)C3=COCCO3)o2)cc1,x,x,x,x,n,n
O=C(CCN1C(=O)/C(=C\c2cccs2)SC1=S)Nc1ccc(C(=O)O)cc1,x,n,n,n,n,n

# Screens deposited in PubChem by National Center for Advancing Translational Sciences (NCATS).
